Measurements published in PubChem BioAssay (NCI).
About 83,000 compounds went through this panel and 20% of them were active in at least one assay; those are over-represented in the sample as a whole.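 48-hour exposure, single concentration, 96-well plates; percent growth endpoint where 0 means no net growth. Active: below 10.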 Activity calls are given as the source filed them.

Each molecule was assayed on NCI-H460 lung (assay: NCI-60 one-dose screen, 48 h (100 = growth as untreated, 0 = no growth, -100 = all killed)). Settings: 10 µM unless noted.
Method: Growth inhibition of the NCI-H460 human Non-Small Cell Lung tumor cell line is measured as a screen for anti-cancer activity. Cells are grown in 96 well plates and exposed to the test compound for 48 hours. Compounds are tested at a single concentration, which is 10^-5 M for most compounds. The reported endpoint is percent growth (GI% or GIPRCNT), where numbers from 0 - 100% represent growth inhibition, and numbers from -100% - 0 represent cell death. For example, a value of 40 represents 60% growth inhibition. A value of 0 means no net growth occurred over the course of the experiment. A value of -40 indicates 40% of cells at the beginning of the experiment died by the end of the experiment. A value of -100 means all cells are dead at the end of the experiment.
NCI-60 Human Tumor Cell Lines Screen was performed using the standard one-dose NCI protocol, which is described in more detail at https://dtp.cancer.gov/discovery_development/nci-60/default.htm.
Compounds with GIPRCNT values below 10 were considered active. Activity score was based on GIPRCNT using the following formula: […]
Score is 0 for GIPRCNT values of 100 or above, 50 for GIPRCNT values of 0, and 100 for GIPRCNT values of -100.
`COc1ccc(-c2[nH]c3ccc(OC)cc3c2/C=C(\C#N)S(=O)(=O)c2ccccc2)cc1` was tested, and the growth was 4.64% (active). In the case of `O=[N+]([O-])c1ccccc1NCSc1ccc(Cl)cc1`, the growth is reported as 95.8% (inactive). For `Cc1ncc(C(=O)Nc2ccc(CN3CCN(C)CC3)c(C(F)(F)F)c2)cc1C#Cc1ccc(N)nc1`, the growth was -60.3% (active). In the case of `COc1cc2cc(Oc3ccc(NC(=O)Nc4ccc(Cl)c(Cl)c4)cc3)c(C)nc2cc1OCCN1CCOCC1`, the growth is reported as 91.8% (inactive). In the case of `COc1ccc(CNC(=O)C(=O)[C@H](Cc2ccccc2)NC(=O)c2[nH]c3ccccc3c(=O)c2C)cc1`, the growth is reported as 108% (inactive). `CN1CCN(c2ccc(-c3ccc4ncc(C#N)c(Nc5ccc(F)c(Cl)c5)c4c3)cn2)CC1` was tested, and the growth was 26.9% (inactive). With `O=CN1N=C(c2ccc(Nc3ccnc4cc(Cl)ccc34)cc2)CC1c1ccccc1` (stereo not given) the growth was 44.4% (inactive). With `CCCCOc1ccc(/C=N/NC(N)=S)cc1` the growth was 96.5% (inactive). With `O=c1c2cc(F)ccc2sc2c(NCCCNCCO)nc3ccccc3c12` the growth was -71.3% (active). For `O=S(=O)(NCCCNc1cc(-c2c(-c3cccc(O)c3)nc3sccn23)ccn1)c1cccc2ccccc12`, the growth was 39.7% (inactive). For `COc1cc(C2CC(c3cccc(Br)c3)=NN2C(C)=O)cc(OC)c1OC` (stereo not given), the growth was 9.31% (active). `Clc1ccc(C(/C=C/c2sc(Cl)nc2Cl)=N/Nc2cc(Cl)cc(Cl)c2)cc1` was tested, and the growth was 103% (inactive). In the case of `O=C1CCC/C=C\C[C@H]2C=CC(=O)/C2=C/C[C@H](CCc2cccc(C(F)(F)F)c2)O1`, the growth is reported as -24.6% (active). For `COC1=C(C)C(=O)c2c(c(CCCl)c3n2CCC3OC(C)=O)C1=O` (stereo not given), the growth was -14.3% (active). In the case of `COC(=O)[C@H](C)NC(=O)NC(=O)NC(=O)CI`, the growth is reported as 104% (inactive). `COc1cc(C(=O)c2cnc(-c3cccc4[nH]ccc34)[nH]2)cc(OC)c1OC` was tested, and the growth was 2.81% (active). `COc1ccc(C(=O)COC(=O)[C@H](C[Se][Se]C[C@H](NC(=O)c2ccc(Br)cc2F)C(=O)OCC(=O)c2ccc(OC)cc2)NC(=O)c2ccc(Br)cc2F)cc1` was tested, and the growth was -36.6% (active). For `COc1ccc(/C=C(\C#N)n2nnc3c(F)cccc32)cc1`, the growth was 2.99% (active). In the case of `Cc1ccc(/C=N\NC(=O)c2[nH]c3ccc(F)cc3c2-c2ccccc2)cc1`, the growth is reported as 3.26% (active). For `c1ccc(Cc2nn3cc(-c4ccccc4)nc3s2)cc1`, the growth was 102% (inactive). For `CCOC(=O)c1sc2ncc(-c3ccc(C)cc3)n2c1C`, the growth was 101% (inactive). For `N#C/C(=C\c1ccc(F)cc1)n1nc2cccc(F)c2n1`, the growth was 39.2% (inactive). With `Cc1ccc(C(C)C)cc1C(=O)C[n+]1ccccc1` the growth was 109% (inactive). `BrCCCc1n(Cc2ccc3ccccc3c2)c2ccccc2[n+]1Cc1ccc2ccccc2c1` was tested, and the growth was -88.4% (active). With `COc1ccc(C(=O)C(C)C)c2ccccc12` the growth was 101% (inactive). For `CCCCCCNC(=O)Oc1ccc(/C(=C(\C)c2ccc(Cl)cc2)c2ccc(OCCN3CCCCC3)cc2)cc1`, the growth was 23.8% (inactive). For `O=c1c2cc(F)ccc2sc2c(N3CCCCC3)nc3ccccc3c12`, the growth was 109% (inactive). With `CCCCNC(=O)Oc1ccc(/C(=C(\C)c2ccc(Cl)cc2)c2ccc(OCCN3CCCCC3)cc2)cc1` the growth was 85.9% (inactive). In the case of `CCOC(=O)Cn1c(=O)c2c(c3ccccc3n2C)n2nnc(-c3ccccc3)c12`, the growth is reported as 102% (inactive). With `CN(C(=O)NCc1cccc(F)c1Cl)[C@H](COC(=O)Nc1cc2ccccc2cn1)CC(O)CO` (stereo not given in full) the growth was 100% (inactive). With `c1ccc(CO[C@H]2CO[C@H]3[C@@H]2OC[C@@H]3Oc2ccc(Nc3ncnc4ccsc34)cc2)cc1` the growth was 84.5% (inactive). `COc1cc(C(=O)/C=C/c2ccc(OCCCCCC[P+](c3ccccc3)(c3ccccc3)c3ccccc3)cc2)cc(OC)c1OC` was tested, and the growth was -73.6% (active). With `Oc1c(I)cc(I)cc1CNCCCN(Cc1ccccn1)Cc1ccccn1` the growth was -57.2% (active). For `CCCCn1c(=O)c(-c2cc(-c3ccc(Cl)cc3)nc(-c3ccc(Cl)cc3)c2)cc2ccc(Cl)cc21`, the growth was 106% (inactive). With `COc1ccc(C2CC(c3ccc(Nc4ccnc5cc(Cl)ccc45)cc3)=NN2C=O)cc1` (stereo not given) the growth was 80.2% (inactive). For `C=C1C(=O)O[C@H]2[C@H]1CC/C(COC(=O)CCC(=O)NCCOCCOCC(=O)Nc1ccc(OC)c(C(N)=O)c1O)=C\CC[C@@]1(C)O[C@@H]21`, the growth was 79.3% (inactive). For `COc1ccc(S(=O)(=O)n2c3ccccc3n3ncc(-c4nnc(C)o4)c23)cc1`, the growth was 14.2% (inactive). With `COC1=C(C)C(=O)c2c(c(CCCl)c3n2CCC3O)C1=O` (stereo not given) the growth was 4.7% (active). In the case of `COC(=O)c1ccc2[nH]c(O)c(C(=Nc3ccc(N(C)C(=O)CN4CCN(C)CC4)cc3)c3ccccc3)c2c1`, the growth is reported as 24.9% (inactive). `CC([C@H]1CCC2C3CCC4C[C@@H](NC=O)CC[C@]4(C)C3CC[C@@]21C)N(C)C` (stereo not given in full) was tested, and the growth was -59.3% (active).
